From PubChem BioAssay (NCI)
The panel holds about 83,000 compounds, 20% with a hit somewhere; the sample as a whole holds those more often.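 Results are percent growth after 48 hours of single-concentration exposure. 100 means growth as in untreated cells, lower positive values show inhibition; negative values down to -100 show cell death.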 Unmarked numbers belong to inactive results. Active and inactive are the calls of the source. How the source made its calls: active means growth percent below 10; inactive means the rest.

Tests used:
Assay in all cases: NCI-60 one-dose screen, 48 h (100 = growth as untreated, 0 = no growth, -100 = all killed)
SK-MEL-2 melanoma = settings: 10 µM unless noted
SN12C renal = settings: 10 µM unless noted
UO-31 renal = settings: 10 µM unless noted
TK-10 renal = settings: 10 µM unless noted
ACHN renal = settings: 10 µM unless noted
CAKI-1 renal = settings: 10 µM unless noted
A498 renal = settings: 10 µM unless noted
CCRF-CEM leukemia = settings: 10 µM unless noted
MOLT-4 leukemia = settings: 10 µM unless noted
SR leukemia = settings: 10 µM unless noted
RPMI-8226 leukemia = settings: 10 µM
OVCAR-8 ovarian = settings: 10 µM unless noted
OVCAR-5 ovarian = settings: 10 µM unless noted
OVCAR-4 ovarian = settings: 10 µM unless noted
SK-OV-3 ovarian = settings: 10 µM
IGROV1 ovarian = settings: 10 µM unless noted
OVCAR-3 ovarian = settings: 10 µM unless noted
HS 578T breast = settings: 10 µM unless noted
NCI/ADR-RES ovarian = settings: 10 µM unless noted
EKVX NSCLC = settings: 10 µM unless noted

SMILES	growth (SK-MEL-2 melanoma)	growth (SN12C renal)	growth (UO-31 renal)	growth (TK-10 renal)	growth (ACHN renal)	growth (CAKI-1 renal)	growth (A498 renal)	growth (CCRF-CEM leukemia)	growth (MOLT-4 leukemia)	growth (SR leukemia)	growth (RPMI-8226 leukemia)	growth (OVCAR-8 ovarian)	growth (OVCAR-5 ovarian)	growth (OVCAR-4 ovarian)	growth (SK-OV-3 ovarian)	growth (IGROV1 ovarian)	growth (OVCAR-3 ovarian)	growth (HS 578T breast)	growth (NCI/ADR-RES ovarian)	growth (EKVX NSCLC) [%]
Cn1c2c(cc(S(=O)(=O)c3ccccc3)c1=O)CCc1c-2cnn1-c1ccccc1Cl	105%	97.8%	-16% (active)	122%	-31% (active)	54.7%	86.5%	96.4%	90.7%	80.2%	91.7%	88.6%	96.5%	101%	88.7%	107%	110%	117%	113%	
O=[N+]([O-])c1cc2c(cc1Br)C1C(C3C2C(Cl)(Cl)C(Cl)=C(Cl)C3(Cl)Cl)C(Cl)(Cl)C(Cl)=C(Cl)C1(Cl)Cl (stereo not given)	81.2%	98.7%	74.4%	103%	102%	91.4%	111%	86.5%	95.1%	80.2%	88.1%	97%	102%	102%	101%	102%	95.6%	114%	94%	
CC1(C)N=C(N)N=C(N)N1c1cccc(/C=C/C=C/c2cccc([N+](=O)[O-])c2)c1	67.2%	83.6%	81.5%	50.9%	95.6%	96.9%	65.2%	35%	45.5%	37%	8.42% (active)	84.1%	44.7%	65.3%	83.3%	35.3%	30.1%	95%	108%	
Cc1nc2cc(Nc3nc(NCCN)nc(Nc4ccc(F)cc4)n3)ccc2n1Cc1ccccc1	90.5%	85.1%	89.3%	101%	96.8%	94.2%	67.4%	-13.7% (active)	-14.4% (active)	-26.5% (active)	-45% (active)	89.1%	106%	77%	95.5%	81.4%	86.7%	102%		
O=C1C2CC3C(CC2C(=O)[N]1[Sn]([c]1ccccc1)([c]1ccccc1)[c]1ccccc1)C1(Cl)C(Cl)=C(Cl)C3(Cl)C1(Cl)Cl (stereo not given)	-93.5% (active)	-87.3% (active)	-98.3% (active)	-100% (active)	-99.8% (active)	-92.8% (active)	-95.5% (active)	-43.3% (active)	-46.1% (active)	-50.1% (active)	-52.3% (active)	-97.5% (active)	-100% (active)	-83% (active)	-100% (active)	-66.2% (active)	-97.3% (active)	-20% (active)	-55.5% (active)	
Cc1nc2cc(Nc3nc(Nc4ccc(F)cc4)nc(N4CCCC4)n3)ccc2n1Cc1ccccc1	-58% (active)	-62.9% (active)	-68.7% (active)	-55.8% (active)	11.5%	-14.4% (active)	-19.3% (active)	-30.4% (active)	-30.7% (active)	-27.9% (active)	-47.4% (active)	-35.2% (active)	-54.8% (active)	4.79% (active)	-2.81% (active)	-6.78% (active)	-84% (active)	30.6%	-28% (active)	
Nc1nc2c(s1)CCc1c-2c(Br)n(Cc2ccccc2)c1Br	99.7%	87.7%	72.9%	88.1%	19.4%	81.5%	91.5%	2.66% (active)	11%	20.8%	51.7%	74.3%	105%	81.8%	108%	104%	52.5%	96.9%		
O=C(Nc1nc2ccccc2[nH]1)C(=O)Nc1nc2ccccc2[nH]1	98.8%	94.5%	69.6%	132%	93.4%	91.5%	99.1%	94.7%	103%	89.6%	90.8%	102%	88.6%	96.3%	108%	81.9%	101%	105%	98.7%	
COc1ccc(/C=C(\C#N)c2ccc(OC)cc2)cc1	54.4%	67.5%		76.7%	88.3%	64.7%	46.6%	55.6%	56.9%		55.8%	81.9%	85.1%	81.8%	74.9%		62.6%	86.3%	4% (active)	92.2
CCOc1ccc(/C=N\N2CCCCCC2)cc1OCC	103%	82.7%		97.7%	88.7%	90.8%		102%		89.6%	83.4%	101%	95%		91.6%		104%	120%		76.8
Cc1nc2cc(Nc3nc(N4CCOCC4)nc(N4CCN(C)CC4)n3)ccc2n1Cc1ccccc1	106%	101%	81.7%	106%	96.6%	93.3%	92.4%	96.2%	91.8%	93%	102%	98.3%	96.7%	100%	103%	103%	115%	108%	110%	
Brc1ccc(SCN(CSc2ccc(Br)cc2)Cc2ccccc2)cc1	94.6%	27.3%	39%	113%	87.3%	73%	56.3%	4.88% (active)	17%	34.6%	36.3%	74.4%	90.1%	75.5%	93.9%	35.6%	91.6%	88.1%	73.4%	
COc1ccc(CSc2nc3cc(OC)c(OC)cc3c(=O)n2-c2ccc(Cl)cc2)cc1	110%	98.6%	71.2%	116%	97.1%	91.2%	88.7%	88.6%	101%	102%	90.8%	98.7%	94.2%	103%	105%	104%	103%	97.1%	101%	
CN([N-]C(=O)CC(=O)[N-]N(C)C(=S)c1ccccc1)C(=S)c1ccccc1.[Cu+2]	-90.2% (active)	-97.9% (active)	-97.5% (active)	-99.1% (active)	-50.6% (active)	-94.7% (active)	-93.9% (active)	-19.7% (active)	-36.2% (active)	-17.7% (active)	-13.7% (active)	-39.1% (active)	-53.4% (active)	-98.4% (active)	-99.1% (active)	-93.2% (active)	-85.7% (active)	-12.3% (active)	-3.82% (active)	
CC(=O)Nc1ccc(S(=O)(=O)N/N=C\c2ccc(Cl)c(Cl)c2)cc1	90.6%	99.1%		93.2%	98.5%	91.5%	72.7%	92.8%	100%		92.5%	103%	108%		105%		111%	103%		99.7
Cc1ccc(-c2nnc(COc3ccc(-c4nnc(N)s4)cc3)o2)cc1	104%	82.2%	91.7%	106%	107%	94.8%	103%	47.7%	77.6%	5.12% (active)		100%	113%	58%	80.7%	108%	98.1%	85%	95%	
